Results on 27 molecules are retold here after PubChem BioAssay (NCI).

Test systems include T-47D breast; BT-549 breast; MDA-MB-435 melanoma; SW-620 colon; MCF7 breast; HCT-116 colon; KM12 colon; HCC-2998 colon.
Experiment in all cases: NCI-60 one-dose screen, 48 h (100 = growth as untreated, 0 = no growth, -100 = all killed)
Details in all cases: 10 µM unless noted

SMILES strings stand for the structures. About 83,000 compounds went through this panel and 20% of them were active in at least one assay; those are over-represented in the sample as a whole.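 Negative percent growth values reflect cell death: -40 means 40% of the cells present at the start died, and -100 means all died.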 Values without a mark were called inactive. The source made the active and inactive calls. How the source made its calls: active means growth percent below 10; inactive means the rest.

`CCCCNc1nnc(-c2cc(-c3cc4ccccc4o3)nn2-c2ccccc2)o1`: the growth was 76.7% in the assay on T-47D breast; 96.7% with BT-549 breast; 101% in the assay on MDA-MB-435 melanoma; 103% with SW-620 colon; 73.8% in the assay on MCF7 breast; 89.4% in the assay on HCT-116 colon. In addition, in the assay with KM12 colon, the growth is 103%.

Regarding `COc1cc(CNC(=O)CSc2nc3ccccc3c(=O)n2Cc2cc(OC)c(OC)c(OC)c2)cc(OC)c1OC`, the growth was 89.7% in the assay with T-47D breast; 104% with BT-549 breast; 103% with MDA-MB-435 melanoma; 109% with SW-620 colon; 92.7% in the assay with MCF7 breast; 97.5% in the assay with HCT-116 colon. The growth with KM12 colon is 102%.

`COc1cc(NC(=O)c2cc3ccccc3nc2Nc2ccc(F)cc2)cc(OC)c1OC`: the growth in the assay with T-47D breast was 22.1%; with BT-549 breast, 30.7%; in the assay on MDA-MB-435 melanoma, 27%; in the assay with SW-620 colon, 54.4%; in the assay on MCF7 breast it was 24.2%; in the assay on HCT-116 colon, 35.8%. Also, the growth with KM12 colon was 42.7%.

Turning to `Clc1ccc(-c2nc(-c3ccco3)cn3ccnc23)cc1`, the growth in the assay with T-47D breast was 40.2%; in the assay on BT-549 breast, 84.5%; in the assay with MDA-MB-435 melanoma, 78.6%; with SW-620 colon, 72.7%; in the assay on MCF7 breast, 27.2%; in the assay with HCC-2998 colon, 58.2%. Further, in the assay on KM12 colon, the growth is 48.7%.

As for `COc1cc(OC)c(C(=O)/C=C/c2ccc(C(F)(F)F)cc2)c(OC)c1`, the growth was 26.6% in the assay with T-47D breast; -3.68% (active) with BT-549 breast; 23.8% in the assay with MDA-MB-435 melanoma; 9.97% (active) in the assay on SW-620 colon; 19.7% in the assay on MCF7 breast; 85% with HCC-2998 colon. In the assay with KM12 colon, the growth is 36.6%.

Take `CCC(=O)Nc1ccccc1C#C/C=C\C#Cc1ccccc1SC`: the growth with T-47D breast was 57.2%; with BT-549 breast, 71.6%; with MDA-MB-435 melanoma it was -16.5% (active); with SW-620 colon, 35.3%; with MCF7 breast it was 62.2%; in the assay on HCT-116 colon it was 41.6%. Moreover, the growth in the assay with KM12 colon is 43.5%.

In the case of `O=C(Nc1cccc(C(F)(F)F)c1)Nc1ccc(OCc2nnc(-c3ccccc3)o2)c(F)c1`, the growth is 21.1% in the assay on T-47D breast; 29.6% in the assay with BT-549 breast; 49.4% in the assay on MDA-MB-435 melanoma; 28.7% with SW-620 colon; 24.8% with MCF7 breast; 14.6% with HCT-116 colon. Further, the growth in the assay with KM12 colon is 12.2%.

Take `CC(Br)C(Br)c1cc2c(cc1Br)OCO2` (stereo not drawn): the growth in the assay with T-47D breast is 73.7%; with BT-549 breast, 100%; in the assay on MDA-MB-435 melanoma, 97.9%; in the assay with SW-620 colon it was 109%; in the assay with MCF7 breast, 93.9%; in the assay with HCT-116 colon it was 88.5%. In addition, the growth in the assay with KM12 colon is 103%.

In the case of `C/C(=C\c1csc(C)n1)[C@@H]1C[C@@H]2O[C@]2(C)CCC[C@H](C)[C@H](O)[C@@H](C)C(=O)C(C)(C)[C@@H](O)CC(=O)N1`, the growth was -21.8% (active) with T-47D breast; -45.3% (active) in the assay on BT-549 breast; -79.7% (active) in the assay with MDA-MB-435 melanoma; -98.6% (active) with SW-620 colon; -82.1% (active) with MCF7 breast; -79.1% (active) in the assay with HCT-116 colon. For the same molecule, the growth in the assay with KM12 colon was -99.2% (active).

For `O=C1CCCCC=C1C[N+](=O)[O-]`, the growth in the assay with T-47D breast is 70.3%; in the assay with BT-549 breast it was 97.2%; with MDA-MB-435 melanoma, 92.9%; in the assay with SW-620 colon, 39.6%; in the assay with MCF7 breast, 84.4%; with HCT-116 colon, 62.5%. In addition, the growth with KM12 colon was 105%.

In the case of `O=C(Nc1cc(C(F)(F)F)cc(C(F)(F)F)c1)Nc1ccc(OCc2nnc(-c3ccc(Cl)cc3)o2)c(F)c1`, the growth in the assay on T-47D breast was 13.2%; in the assay with BT-549 breast it was 22.8%; in the assay with MDA-MB-435 melanoma, 9.18% (active); in the assay on SW-620 colon, 22.8%; with MCF7 breast it was 6.03% (active); in the assay on HCT-116 colon, 7.81% (active). In the assay on KM12 colon, the growth was 13.7%.

Take `Clc1nc(-c2cccnc2)nc2sc3c(c12)CCCCCC3`: the growth in the assay on T-47D breast was 95.4%; in the assay on BT-549 breast, 99.8%; in the assay with MDA-MB-435 melanoma, 97.3%; in the assay on SW-620 colon, 106%; with MCF7 breast it was 92.7%; in the assay with HCT-116 colon, 97.1%. Also, the growth with KM12 colon was 116%.

Consider `COc1cc(-c2n[nH]nc2-c2ccc3c(c2)OCCO3)cc(OC)c1OC`, for which the growth with T-47D breast was 40.5%; with BT-549 breast it was 12%; in the assay with MDA-MB-435 melanoma, -11.4% (active); in the assay with SW-620 colon it was 19.4%; in the assay with MCF7 breast, 9.04% (active); in the assay on HCC-2998 colon, 10.1%.

Turning to `CN(C)C1CCC(NC2=CC(=O)C=CC2=O)CC1` (stereo not drawn), the growth in the assay with T-47D breast was 110%; with BT-549 breast, 114%; in the assay with MDA-MB-435 melanoma it was 114%; in the assay on SW-620 colon, 117%; in the assay on MCF7 breast, 97.9%; with HCC-2998 colon, 126%. For the same molecule, the growth in the assay with KM12 colon was 108%.

On to `O=c1oc2c([nH]c3ccc4ccccc4c32)c2ccccc12`, for which the growth in the assay on T-47D breast is 77.5%; in the assay with BT-549 breast, 104%; in the assay with MDA-MB-435 melanoma, 105%; in the assay on SW-620 colon, 98.3%; in the assay with MCF7 breast it was 73.7%; in the assay with HCT-116 colon, 102%. Further, in the assay with KM12 colon, the growth was 106%.

Take `O=C(O)c1ccc(-n2cc(CNc3ccc(C(F)(F)F)cc3)c(-c3ccccc3)n2)cc1`: the growth with T-47D breast was 79.2%; with BT-549 breast it was 99.1%; with MDA-MB-435 melanoma, 90.8%; with SW-620 colon it was 98.2%; with MCF7 breast it was 81.8%; in the assay with HCC-2998 colon, 108%. In the assay on KM12 colon, the growth is 84.7%.

On to `Clc1cccc(Cl)c1Cn1c(-c2cncs2)nc2ccccc21`, for which the growth is 64.5% in the assay with T-47D breast; 85.1% with BT-549 breast; 44.5% in the assay with MDA-MB-435 melanoma; 94% in the assay with SW-620 colon; 92.3% in the assay on MCF7 breast; 82.6% in the assay with HCC-2998 colon. The growth with KM12 colon is 80.5%.

Take `C[C@]12CC[C@@H]3c4cc(O)c(O)cc4CC[C@H]3[C@@H]1CC[C@@H]2O`: the growth is 30.4% in the assay with T-47D breast; 37.7% with BT-549 breast; -45% (active) with MDA-MB-435 melanoma; 30.7% in the assay with SW-620 colon; 17.8% in the assay on MCF7 breast; 91.4% in the assay on HCC-2998 colon. For the same molecule, in the assay with KM12 colon, the growth was 74.5%.

In the case of `CCSc1nnc(NC(=O)Cc2ccc(Cl)cc2)s1`, the growth was 96.2% with T-47D breast; 109% with BT-549 breast; 98.9% in the assay on MDA-MB-435 melanoma; 109% in the assay with SW-620 colon; 101% with MCF7 breast; 84.9% in the assay with HCC-2998 colon. Moreover, the growth in the assay with KM12 colon was 96.9%.

Regarding `Cc1ccc(Oc2nc3ccccc3cc2-c2nnc(Cn3c(COc4ccccc4)nc4ccccc43)o2)cc1`, the growth in the assay on T-47D breast is 48.9%; with BT-549 breast, 14.7%; in the assay on MDA-MB-435 melanoma, 50.8%; in the assay on SW-620 colon, 18.1%; with MCF7 breast, 11.6%; in the assay on HCC-2998 colon, 64.5%. Besides, the growth in the assay with KM12 colon was 16.7%.

In the case of `O=S(=O)(NCCCNc1nccc(-c2c(-c3ccccc3)nc3sccn23)n1)c1ccc(F)cc1`, the growth was 7.39% (active) in the assay on T-47D breast; 54.3% in the assay with BT-549 breast; 16.5% in the assay on MDA-MB-435 melanoma; 53.8% in the assay with SW-620 colon; 31.6% with MCF7 breast; 86.4% with HCC-2998 colon. Besides, the growth with KM12 colon was 39.4%.

As for `O=C(c1ccccc1)C(Cl)C(Cl)c1ccccc1` (stereo not drawn), the growth in the assay with T-47D breast is -1.59% (active); in the assay with BT-549 breast it was 96.5%; in the assay with MDA-MB-435 melanoma, 33.7%; in the assay on SW-620 colon, -41.3% (active); in the assay on MCF7 breast, 9.18% (active); in the assay with HCC-2998 colon it was 98.1%. For the same molecule, the growth in the assay with KM12 colon is 81.3%.

With `CCCCC[C@@H]1Cc2cc(O)c(C(=O)O)c3c2[C@H](C[C@@]2(CCCO2)O3)O1`, the growth in the assay with T-47D breast was 108%; in the assay with BT-549 breast it was 115%; in the assay on MDA-MB-435 melanoma, 97.2%; with SW-620 colon it was 111%; in the assay with MCF7 breast, 102%; in the assay on HCC-2998 colon, 95.9%. Also, the growth in the assay with KM12 colon is 118%.

For `COC(=O)CCCCN=Cc1c(O)c(O)c(C(C)C)c2cc(C)c(-c3c(C)cc4c(C(C)C)c(O)c(O)c(C=NCCCCC(=O)OC)c4c3O)c(O)c12`, the growth is 24.9% in the assay on T-47D breast; 28.2% in the assay on BT-549 breast; 25.7% in the assay on MDA-MB-435 melanoma; 17% with SW-620 colon; 9.71% (active) in the assay on MCF7 breast; 29.7% in the assay with HCC-2998 colon. Besides, in the assay with KM12 colon, the growth was 16.1%.

Regarding `COc1cc(C2C3=C(COC3=O)Nc3c2ccc2c3CCCC2)cc2c1OCO2` (stereo not drawn), the growth in the assay with T-47D breast is 73.5%; with BT-549 breast it was 9.86% (active); in the assay with MDA-MB-435 melanoma, -16.9% (active); in the assay on SW-620 colon, 23.1%; in the assay on MCF7 breast it was 16.3%; in the assay with HCT-116 colon, 0.327% (active). In addition, in the assay with KM12 colon, the growth was -34.8% (active).

Take `CC(=O)OC[Si](C)(C)c1ccccc1`: the growth in the assay on T-47D breast is 105%; in the assay on BT-549 breast, 107%; in the assay with MDA-MB-435 melanoma, 99.1%; in the assay on SW-620 colon, 101%; in the assay with MCF7 breast, 107%; in the assay with HCC-2998 colon, 122%. In the assay on KM12 colon, the growth was 110%.

Regarding `Cn1cc(C=O)c2ccccc21`, the growth was 102% in the assay on T-47D breast; 106% in the assay on BT-549 breast; 106% in the assay with MDA-MB-435 melanoma; 95.1% in the assay on SW-620 colon; 99.3% in the assay on MCF7 breast; 100% with HCC-2998 colon. For the same molecule, in the assay with KM12 colon, the growth was 102%.
